Screening results from PubChem BioAssay.
SENP8 block-1: SENP8 protease inhibitors, primary screen, biochemical, luminescence | Sentrin-specific protease 8 (Homo sapiens), Q96LD8 | purified SENP8, Z-RLRGG-aminoluciferin cleavage | inhibition, % at 10 µM | 330,000 compounds, 1.2% hits | AID 2540, 2010; in the data active = inhibition above about 50%
SENP8 block-2: human SENP8 protease inhibitors, primary screen, biochemical, fluorescence, Nedd8 protein substrate, uHTS; Sentrin-specific protease 8 (Homo sapiens), Q96LD8; recombinant SENP8; inhibition, % at 20 µM; 360,000 compounds, 0.64% hits; AID 602440, 2012; in the data active = inhibition mostly above about 40%, no sharp cut-off; inactive = mostly below about 27%
SENP6 block: SENP6 protease inhibitors, primary screen, biochemical, luminescence, uHTS; Sentrin-specific protease 6 (Homo sapiens), Q9GZR1; Recombinant SENP6 catalytic domain, aminoluciferin luminescence; inhibition, % at 10 µM; 330,000 compounds, 1.8% hits; AID 2599, 2010;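 active = inhibition above about 50% at the single tested dose, limit read from the data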
SENP7 inh: SENP7 protease inhibitors, primary screen, biochemical, luminescence, uHTS. Sentrin-specific protease 7 (Homo sapiens), Q9BQF6. recombinant SENP7, Z-RLRGG-aminoluciferin luminescence, 40 min. inhibition, % at 5 µM. 330,000 compounds, 1.5% hits;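 active = inhibition above about 50% at the single test dose, limit read from the data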
Target sequence (Q9BQF6 706-1050 limits assumed): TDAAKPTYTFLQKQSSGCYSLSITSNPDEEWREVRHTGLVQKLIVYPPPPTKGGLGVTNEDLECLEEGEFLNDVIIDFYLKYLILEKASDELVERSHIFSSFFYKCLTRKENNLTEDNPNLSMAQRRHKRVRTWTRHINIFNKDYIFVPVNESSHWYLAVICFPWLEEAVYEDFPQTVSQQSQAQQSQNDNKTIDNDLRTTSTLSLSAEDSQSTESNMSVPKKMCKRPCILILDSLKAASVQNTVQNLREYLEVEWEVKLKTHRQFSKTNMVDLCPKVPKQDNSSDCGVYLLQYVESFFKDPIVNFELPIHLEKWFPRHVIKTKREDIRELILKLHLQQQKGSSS
AHR act: AHR activators, primary screen, cell-based, luminescence, luciferase reporter, human; AID 2796, 2010; activation, % at 5 µM; 320,000 compounds, 2.5% hits; AHR-responsive luciferase reporter cells; in the data active = activation above about 47%
EBI2 antag: EBI2 receptor antagonists, beta-arrestin recruitment, primary screen, cell-based, luminescence, 7a,25-OHC stimulation, uHTS | inhibition, % at 5 µM | AID 651636, 2012 | 360,000 compounds, 0.81% hits | G-protein coupled receptor 183 (Homo sapiens), P32249 | 7a,25-OHC stimulated; in the data active = inhibition above about 38%;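 note: enzyme fragment complementation signal reports receptor beta-arrestin coupling in cells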
SENP8 confirm: SENP8 protease inhibitors, retest, confirmation, biochemical, luminescence, single concentration | shares compounds with SENP7 inh | Recombinant SENP8, Z-RLRGG-aminoluciferin luminescence, 60 min | inhibition, % at 12.5 µM | 6,200 compounds, 40% hits | AID 488912, 2010;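 active = mean inhibition across replicates above about 50%, limit read from the data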
SENP6 conf: SENP6 protease inhibitors, confirmation, biochemical, luminescence, single concentration; shares compounds with SENP7 inh; inhibition, % at 12.5 µM; AID 488915, 2010; 6,200 compounds, 58% hits; recombinant SENP6, Z-RLRGG-aminoluciferin luminescence
SENP7 confirm: SENP7 protease inhibitors, retest, confirmation, biochemical, luminescence, single concentration | 6,200 compounds, 69% hits | inhibition, % at 12.5 µM | shares compounds with SENP7 inh | recombinant SENP7, Z-RLRGG-aminoluciferin luminescence, 40 min
Casp3 SENP sel: caspase-3 protease inhibitors, confirmation, selectivity assay for SENP inhibitor project, biochemical, single concentration; purified caspase-3, Z-DEVD-aminoluciferin luminescence, 60 min; inhibition, % at 12.5 µM; 6,200 compounds, 60% hits; shares compounds with SENP7 inh; AID 488918, 2010;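 active = mean inhibition above about 50%, limit read from the data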
SENP luc ctr: luminescence interference (SENP counter-screen). shares compounds with SENP7 inh. Pre-incubated SENP8/Z-RLRGG-aminoluciferin, luciferase luminescence interference. inhibition, % at 12.5 µM. 6,200 compounds, 39% hits. AID 488919;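 active = mean inhibition above about 50% when retested at one dose, limit read from the data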
Each line names hits and unclear results; the compound was inactive in the other large screens (follow-up assays come after a bar, where shown). Compounds with a hit are over-represented: about 5% of the library has one in this group of screens.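 Rule for the calls, unless noted: active = mean inhibition above about 50% in the one-dose retest (limit read from the data); inactive = the rest.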

CCn1cnc2cc(NCc3ccc(C)cc3)ccc21	none
CC(OC(=O)c1ccc2ncsc2c1)C(=O)N(C)C1CCCCC1 (configuration not stated)	none
CC1CCN(S(=O)(=O)c2nnc(NC(=O)c3cccc(Cl)c3)s2)CC1	none
COc1ncnc2c1ncn2CCCN1CCN(c2ccccn2)CC1	none (no result: SENP8 block-1, SENP6 block, SENP7 inh, AHR act)
CCCN1C(=O)/C(=C/c2nc3ccccc3c(=O)[nH]2)c2cc(C)ccc21	SENP6 block 92 | SENP8 confirm inactive | SENP6 conf inactive | SENP7 confirm inactive | Casp3 SENP sel inactive | SENP luc ctr inactive
O=C(/C=C/Nc1ccc(F)cc1)c1ccco1	SENP8 block-1 73.6, SENP6 block 82.8, SENP7 inh 68.9 | SENP8 confirm 83.7 | SENP6 conf 81.9 | SENP7 confirm 96.2 | Casp3 SENP sel 88.7 | SENP luc ctr 79.2
Cn1nnc(NC(=O)c2cccc(F)c2)n1	SENP6 block 51.2 | SENP8 confirm inactive | SENP6 conf inactive | SENP7 confirm inactive | Casp3 SENP sel inactive | SENP luc ctr inactive
CCCc1cnc(Nc2nc(C(N)Cc3ccc(OC)cc3)cs2)nc1 (configuration not stated)	none (no result: SENP8 block-1, SENP6 block, SENP7 inh, AHR act)
O=C(N=Nc1c(O)[nH]c2ccccc12)c1ccco1	SENP6 block 60, SENP7 inh 62 | SENP8 confirm inactive | SENP6 conf inactive | SENP7 confirm 83 | Casp3 SENP sel 80 | SENP luc ctr inactive
CCOc1cc2c(cc1O)C(=NO)CC1C2CCC2(C)C(O)CCC12 (configuration not stated)	none (no result: SENP8 block-1, SENP6 block, SENP7 inh, AHR act)
O=c1[nH]c(-c2ccccc2)c(-c2ccccc2)o1	none
O=C(Nc1cccnc1)c1cc(-c2ccc(Cl)cc2)on1	SENP6 block 60, SENP7 inh 86 | SENP8 confirm inactive | SENP6 conf inactive | SENP7 confirm 67 | Casp3 SENP sel 56 | SENP luc ctr inactive
O=C(/C=C/Nc1ccc(F)cc1)c1ccc(Br)cc1	SENP7 inh 78.9 | SENP8 confirm inactive | SENP6 conf inactive | SENP7 confirm inactive | Casp3 SENP sel inactive | SENP luc ctr inactive
Cc1cccc(NC(=O)c2ccc(F)c(S(=O)(=O)NCc3ccco3)c2)c1	SENP6 block 52 | SENP8 confirm inactive | SENP6 conf inactive | SENP7 confirm 63 | Casp3 SENP sel inactive | SENP luc ctr 51
CCCNC(=O)C1(C)CCCN(C(=O)c2cccc(Cl)c2)C1 (configuration not stated)	none (no result: SENP8 block-1, SENP6 block, SENP7 inh, AHR act)
COc1cc(OC)cc(C(=O)Nc2nc3ccccc3[nH]2)c1	none
